Laboratory results from PubChem BioAssay.
For some assays here: Entries with a potency or affinity are not part of this list. Active and inactive are the calls of the source. Unless noted, how the calls were made is not given here.

Columns and labels:
[1] = antimalarial activity against Dd2 strain (AID 2302;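 active means growth inhibition above 50% at the single 2 µM test dose, taken to imply half-maximal potency below 2 µM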;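 further: 0% = DMSO untreated growth and 100% = chloroquine plus artemisinin killed control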); conditions: P. falciparum Dd2 in RBCs, LDH growth readout, 72 h; at 2 µM; active compounds read high
[2] = HepG2 cytotoxicity, primary screen, cytotoxicity control for P. falciparum antimalarial project, cell-based, ATP luminescence (AID 2303;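 active means inhibition above 50%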;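 further: 0% = DMSO wells and 100% = digitonin-killed cells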); conditions: HepG2 viability, 24-48 h, at 10 µM, active compounds read high
[3] = target: L-lactate dehydrogenase (Plasmodium falciparum (isolate CDC / Honduras)) (UniProt Q27743); assay: PfLDH activity inhibition – cell lysate, 3D7 strain, counter-screen for P. falciparum growth inhibition project (AID 2304);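 further: 0% = vehicle and 100% = reference inhibitor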; conditions: P. falciparum 3D7 crude extract, LDH APAD/NBT absorbance; at 2 µM; active compounds read high
Chain of L-lactate dehydrogenase (Plasmodium falciparum (isolate CDC / Honduras)) (Q27743 whole entry, looked up): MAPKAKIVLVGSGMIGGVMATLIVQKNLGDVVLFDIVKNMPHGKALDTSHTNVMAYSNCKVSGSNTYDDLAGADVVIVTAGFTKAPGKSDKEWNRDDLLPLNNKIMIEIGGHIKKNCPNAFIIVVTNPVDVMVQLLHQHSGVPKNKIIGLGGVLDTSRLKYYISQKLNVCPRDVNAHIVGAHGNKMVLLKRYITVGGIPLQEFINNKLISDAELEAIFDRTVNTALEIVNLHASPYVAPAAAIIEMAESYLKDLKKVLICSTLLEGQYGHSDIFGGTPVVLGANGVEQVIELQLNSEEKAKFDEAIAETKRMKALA

[4] = inhibition of 3D7 malaria parasite growth – strain 3D7 (AID 2306);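 further: 0% = DMSO wells and 100% = chloroquine plus artemisinin control wells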; conditions: P. falciparum 3D7 erythrocytic growth, LDH absorbance, 72 h; at 2 µM; active compounds read high
[5] = target: Calcium-dependent protein kinase 1 (Plasmodium falciparum (isolate 3D7)) (UniProt P62344); assay: PfCDPK1 kinase inhibitors, biochemical, TCAMS library (AID 1159585; cut-off not given, nearly all actives have IC50 up to about 0.98 µM;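 further: inhibitors leave more ATP so luminescence rises with inhibition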); conditions: recombinant PfCDPK1, Kinase-Glo ATP depletion luminescence
Chain of Calcium-dependent protein kinase 1 (Plasmodium falciparum (isolate 3D7)) (P62344 whole entry, looked up): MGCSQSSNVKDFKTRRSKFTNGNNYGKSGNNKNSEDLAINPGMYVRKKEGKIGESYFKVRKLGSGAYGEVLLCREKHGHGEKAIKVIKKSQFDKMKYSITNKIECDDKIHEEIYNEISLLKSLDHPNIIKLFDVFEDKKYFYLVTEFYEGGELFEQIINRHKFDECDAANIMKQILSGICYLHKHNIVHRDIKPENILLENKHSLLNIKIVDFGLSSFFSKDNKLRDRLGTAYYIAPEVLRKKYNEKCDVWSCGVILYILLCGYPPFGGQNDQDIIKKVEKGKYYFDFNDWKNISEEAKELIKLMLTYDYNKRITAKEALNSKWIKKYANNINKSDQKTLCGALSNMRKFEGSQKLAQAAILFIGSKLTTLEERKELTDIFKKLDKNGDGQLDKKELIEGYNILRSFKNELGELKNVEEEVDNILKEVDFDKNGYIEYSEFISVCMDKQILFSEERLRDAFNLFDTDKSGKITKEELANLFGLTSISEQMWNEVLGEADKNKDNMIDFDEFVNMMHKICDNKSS

[6] = target: Plasmodium falciparum protein kinase 6 (PK6, PF3D7_1337100) (UniProt Q8IDW1); assay: PfPK6 kinase inhibitors, biochemical, TCAMS library (AID 1159586); conditions: recombinant PfPK6, Kinase-Glo ATP depletion luminescence
Chain of Plasmodium falciparum protein kinase 6 (PK6, PF3D7_1337100) (Q8IDW1 1-305): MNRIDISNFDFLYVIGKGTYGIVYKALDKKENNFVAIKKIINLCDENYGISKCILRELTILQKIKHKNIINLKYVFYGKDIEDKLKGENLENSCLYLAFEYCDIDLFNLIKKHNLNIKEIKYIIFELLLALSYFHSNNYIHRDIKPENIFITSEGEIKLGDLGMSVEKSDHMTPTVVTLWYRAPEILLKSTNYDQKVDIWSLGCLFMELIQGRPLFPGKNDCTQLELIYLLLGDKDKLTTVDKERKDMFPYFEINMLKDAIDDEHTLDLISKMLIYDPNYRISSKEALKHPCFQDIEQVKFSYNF

[7] = target: Protein kinase 7 (PK7), Plasmodium falciparum 3D7 (PF3D7_0213400) (UniProt Q7YTF7); assay: inhibition of Plasmodium PK7 catalytic activity – biochemical, TCAMS antimalarial set, Kinase-Glo luminescence (AID 1159587); conditions: recombinant PfPK7, Kinase-Glo ATP depletion luminescence
Chain of Protein kinase 7 (PK7), Plasmodium falciparum 3D7 (PF3D7_0213400) (Q7YTF7 1-343): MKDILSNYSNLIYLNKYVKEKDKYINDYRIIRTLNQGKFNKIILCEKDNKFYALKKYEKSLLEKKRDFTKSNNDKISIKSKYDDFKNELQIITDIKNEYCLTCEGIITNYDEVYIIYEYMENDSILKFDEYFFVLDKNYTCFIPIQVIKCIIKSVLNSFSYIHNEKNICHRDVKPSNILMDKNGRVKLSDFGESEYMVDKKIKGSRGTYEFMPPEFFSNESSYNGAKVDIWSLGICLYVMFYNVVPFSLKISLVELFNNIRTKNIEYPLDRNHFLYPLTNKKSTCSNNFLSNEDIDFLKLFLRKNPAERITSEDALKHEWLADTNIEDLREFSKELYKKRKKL

[8] = target: Calcium-dependent protein kinase 4 (Plasmodium falciparum (isolate 3D7)) (UniProt Q8IBS5); assay: PfCDPK4 kinase inhibitors, biochemical, TCAMS library (AID 1159588; cut-off not given, nearly all actives have IC50 up to about 0.91 µM); conditions: recombinant PfCDPK4, Kinase-Glo ATP depletion luminescence
Chain of Calcium-dependent protein kinase 4 (Plasmodium falciparum (isolate 3D7)) (Q8IBS5 whole entry, looked up): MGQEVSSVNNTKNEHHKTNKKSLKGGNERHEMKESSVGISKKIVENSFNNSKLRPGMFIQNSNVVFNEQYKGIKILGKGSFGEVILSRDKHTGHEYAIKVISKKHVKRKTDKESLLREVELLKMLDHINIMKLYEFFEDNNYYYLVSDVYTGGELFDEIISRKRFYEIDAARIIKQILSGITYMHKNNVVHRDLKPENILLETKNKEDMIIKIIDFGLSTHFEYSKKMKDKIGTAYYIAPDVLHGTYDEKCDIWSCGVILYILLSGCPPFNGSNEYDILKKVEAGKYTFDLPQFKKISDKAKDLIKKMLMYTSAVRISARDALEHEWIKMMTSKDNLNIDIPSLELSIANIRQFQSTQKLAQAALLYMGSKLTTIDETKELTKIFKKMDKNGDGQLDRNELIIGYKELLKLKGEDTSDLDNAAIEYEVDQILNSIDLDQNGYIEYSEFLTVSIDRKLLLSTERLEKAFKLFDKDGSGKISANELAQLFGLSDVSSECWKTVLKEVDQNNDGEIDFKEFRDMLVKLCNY

CN(C)CCNC(=O)c1cccc(-c2cnc3ccc(NCc4ccc(Cl)c(Cl)c4)nn23)c1
inactive: inhibition [2] 31% | inhibition [3] -2% | outcome [5] | outcome [6] | outcome [7] | outcome [8]
active: growth inhibition [1] 53% | growth inhibition [4] 100%

CCC(N)(C#Cc1ccc(-c2c(C)[nH]c(C)c(Br)c2=O)cc1)CC
inactive: inhibition [2] 0% | inhibition [3] -1% | outcome [5] | outcome [6] | outcome [7] | outcome [8]
active: growth inhibition [1] 96% | growth inhibition [4] 97%

c1ccc(COc2ccc(Nc3ncnc4ccc(-c5ccc(CN6CCSCC6)o5)cc34)cc2)cc1
active: growth inhibition [4] 94%
inactive: growth inhibition [1] 4% | inhibition [2] 4% | inhibition [3] 4% | outcome [5] | outcome [6] | outcome [7] | outcome [8]

Cc1ccc(-c2nc(Nc3ccncc3)c3ccccc3n2)s1
active: growth inhibition [4] 95%
inactive: growth inhibition [1] 34% | inhibition [2] 6% | inhibition [3] 1% | outcome [5] | outcome [6] | outcome [7] | outcome [8]
